Measurements as given in PubChem BioAssay (Tox21).
Unmarked numbers belong to inactive results. Inconclusive results are not listed. Entries that show only a call come without a potency. Calls of active or inactive are those of the source. The call rests on the fitted dose curve; in most records, active means well fitted curve in the direction sought with a large enough effect in the repeat runs; inconclusive means weak or mixed curves; inactive means no such curve, though single readings can be large; an effect the other way counts as inactive or inconclusive.

Key:
[1] = Human pregnane X receptor (PXR) small molecule agonists, qHTS cell viability counter screen (AID 1346977); further: nearly all actives have a fitted effect of over 50% in size; further: potency means the concentration at half of the fitted maximal effect
Procedure, shortened: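 HepG2 cells stably carrying the PXR-Luc reporter are cultured with 5% charcoal-stripped FBS and treated with compounds for 24hr. CellTiter-Fluor is added at 23hr and fluorescence is read after 1hr.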

[2] = Caspase-3/7 induction in HepG2 cells by small molecules, qHTS assay (AID 1346978); further: nearly all actives have a fitted effect of over 15% in size
Procedure, shortened: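 Wild-type HepG2 cells, 2,000/well, settled 5 hr at 37 C and 5% CO2, then compound-treated for 17 hr; caspase-3/7 activity read by luminescent Caspase-Glo 3/7 after 30 min at room temperature.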

[3] = Caspase-3/7 induction in CHO-K1 cells by small molecules, qHTS cell viability counter screen (AID 1346979); further: nearly all actives have a fitted effect of over 35% in size; further: potency means the concentration at half of the fitted maximal effect
Procedure, shortened: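 Seeding: 1,500 CHO-K1 cells/well. Rest: 5hr, 37C. Treatment: compounds in DMSO, 16hr. Read: CellTiter-Fluor, 1hr, fluorescence.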

[4] = Caspase-3/7 induction in CHO-K1 cells by small molecules, qHTS assay (AID 1346980); further: nearly all actives have a fitted effect of over 15% in size
Procedure, shortened: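 Wild-type CHO-K1 cells exposed to compounds for 17hr at 37 C, 5% CO2. Caspase-3/7 activity then measured by Caspase-Glo 3/7 luminescence after 30min at room temperature.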

[5] = Caspase-3/7 induction in HepG2 cells by small molecules, qHTS cell viability counter screen (AID 1346981); further: nearly all actives have a fitted effect of over 30% in size; further: potency means the concentration at half of the fitted maximal effect
Procedure, shortened: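 Cell viability is measured as a cytotoxicity counter screen alongside the Caspase-Glo 3/7 readout in identical wells. Wild-type HepG2 cells are treated with test compounds for 16 hr at 37 C before CellTiter-Fluor addition and a 1-hr incubation.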

[6] = target: Nuclear receptor subfamily 1 group I member 2 (Homo sapiens) (UniProt O75469); test: Human pregnane X receptor (PXR) small molecule agonists, qHTS assay (AID 1346982); further: nearly all actives have a fitted effect of over 35% in size; further: potency means the concentration at half of the fitted maximal effect
Procedure, shortened: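 Cells: HepG2 stably carrying PXR-Luc. Medium held 5% charcoal-stripped FBS. Compounds in DMSO added after 5 hr plating, incubated 24 hr, then luminescence quantified with ONE-Glo.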

[7] = target: Nuclear receptor subfamily 1 group I member 2 (Rattus norvegicus) (UniProt Q9R1A7); test: Rat pregnane X receptor (rPXR) activation by small molecules, qHTS assay (AID 1346983); details: rPXR luciferase reporter cells, One-Glo luminescence, 24 h; max activation: stronger effect = higher value; further: nearly all actives have a fitted effect of over 20% in size
Procedure, shortened: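 Cell-based rPXR activation assay: rPXR cells, 2,000 per well, rested 5hr at 37 C, then exposed to compounds in DMSO for 24 hr at 37 C. Luciferase activity read by One-Glo luminescence after 30 min at room temperature.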

[8] = target: Nuclear receptor subfamily 1 group I member 2 (Homo sapiens) (UniProt O75469); test: CYP3A4 induction through human pregnane X receptor (PXR) by small molecules, qHTS assay (AID 1346984); further: nearly all actives have a fitted effect of over 40% in size; further: potency means the concentration at half of the fitted maximal effect
Procedure, shortened: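 Quantitative HTS in DPX-2 cells, i.e. HepG2 transfected with PXR response element and CYP3A4-promoter luciferase. Compounds in DMSO incubated 24hr at 37C; then P450-Glo CYP3A4 substrate, 3uM final, 3hr; One-Glo luminescence.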

[9] = target: Nuclear receptor subfamily 1 group I member 2 (Homo sapiens) (UniProt O75469); test: Human pregnane X receptor (PXR) activation by small molecules, qHTS assay (AID 1346985); further: nearly all actives have a fitted effect of over 40% in size
Procedure, shortened: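 DPX-2 cells (HepG2 co-transfected with a PXR response element and a CYP3A4-promoter luciferase construct) were seeded at 2,000 per well, rested 5 hr at 37C, then exposed to DMSO-dissolved compounds for 24 hr. Activation was read as luciferase luminescence.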

[10] = target: Cytochrome P450 2D6 (Homo sapiens) (UniProt P10635); test: Cytochrome P450 Family 2 Subfamily D Member 6 (CYP2D6) small molecule antagonists: luciferase reporter qHTS assay (AID 1671196); further: nearly all actives have a fitted effect of over 50% in size; further: potency means the concentration at half of the fitted maximal effect
Procedure, shortened: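 Enzyme and proluciferin substrate were first combined with test chemical for 10 min at room temperature. Adding NADPH regeneration solution started a 1 h reaction, stopped with luciferin detection reagent and read by luminescence 20 min later.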

Chain of Nuclear receptor subfamily 1 group I member 2 (Homo sapiens) (O75469 whole entry, looked up): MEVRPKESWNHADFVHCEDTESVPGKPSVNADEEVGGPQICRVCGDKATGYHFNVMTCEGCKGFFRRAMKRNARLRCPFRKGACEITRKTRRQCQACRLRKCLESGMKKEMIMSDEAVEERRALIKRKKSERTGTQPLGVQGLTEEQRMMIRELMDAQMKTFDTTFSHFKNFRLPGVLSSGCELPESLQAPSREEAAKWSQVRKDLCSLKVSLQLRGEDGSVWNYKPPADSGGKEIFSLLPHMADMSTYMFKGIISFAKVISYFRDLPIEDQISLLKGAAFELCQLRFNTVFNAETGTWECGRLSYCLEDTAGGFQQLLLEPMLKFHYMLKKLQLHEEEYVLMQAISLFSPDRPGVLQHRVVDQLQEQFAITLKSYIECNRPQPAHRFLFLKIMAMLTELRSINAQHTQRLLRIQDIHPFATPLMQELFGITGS
Chain of Nuclear receptor subfamily 1 group I member 2 (Rattus norvegicus) (Q9R1A7 whole entry, looked up): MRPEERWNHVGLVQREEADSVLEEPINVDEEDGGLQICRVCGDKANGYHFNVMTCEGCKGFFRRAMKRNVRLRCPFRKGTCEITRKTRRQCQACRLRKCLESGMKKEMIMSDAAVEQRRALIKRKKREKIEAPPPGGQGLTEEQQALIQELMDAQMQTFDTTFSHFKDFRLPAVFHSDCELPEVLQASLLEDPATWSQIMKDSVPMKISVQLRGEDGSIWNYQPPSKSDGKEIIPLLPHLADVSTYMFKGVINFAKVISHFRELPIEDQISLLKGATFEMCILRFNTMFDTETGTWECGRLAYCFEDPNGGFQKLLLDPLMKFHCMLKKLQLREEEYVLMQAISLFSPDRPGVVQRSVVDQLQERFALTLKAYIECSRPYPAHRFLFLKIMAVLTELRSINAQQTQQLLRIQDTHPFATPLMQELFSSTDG
Chain of Cytochrome P450 2D6 (Homo sapiens) (P10635 whole entry, looked up): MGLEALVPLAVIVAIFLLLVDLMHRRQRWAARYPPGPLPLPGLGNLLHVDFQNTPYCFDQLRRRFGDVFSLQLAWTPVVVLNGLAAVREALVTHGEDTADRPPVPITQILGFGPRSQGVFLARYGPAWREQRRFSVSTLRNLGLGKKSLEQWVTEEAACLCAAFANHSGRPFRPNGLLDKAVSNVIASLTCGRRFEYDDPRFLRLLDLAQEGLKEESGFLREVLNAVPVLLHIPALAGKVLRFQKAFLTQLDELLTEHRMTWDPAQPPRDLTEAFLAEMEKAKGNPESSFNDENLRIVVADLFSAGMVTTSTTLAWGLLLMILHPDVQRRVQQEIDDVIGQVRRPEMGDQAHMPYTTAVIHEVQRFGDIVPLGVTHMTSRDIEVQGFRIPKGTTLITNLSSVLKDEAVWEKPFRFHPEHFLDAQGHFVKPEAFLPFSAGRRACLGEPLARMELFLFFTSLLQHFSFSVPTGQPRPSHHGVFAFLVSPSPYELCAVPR

CN1C(=O)OC(C)(C)C1=O
Potency [1]: inactive
Potency [2]: inactive
Potency [3]: inactive
Potency [4]: inactive
Potency [5]: inactive
Potency [6]: 37.9 µM (active)
max activation [7]: -2.55%
Potency [8]: inactive
Potency [9]: inactive
Potency [10]: inactive

CC[N+](CC)(CCNC(=O)C(=O)NCC[N+](CC)(CC)Cc1ccccc1Cl)Cc1ccccc1Cl
Potency [1]: inactive
Potency [2]: inactive
Potency [3]: inactive
Potency [4]: inactive
Potency [5]: inactive
Potency [6]: inactive
max activation [7]: -3.21%
Potency [8]: inactive
Potency [9]: inactive
Potency [10]: 15.5 µM (active)

O=C1Cc2cc(Cl)ccc2N1
Potency [1]: inactive
Potency [2]: inactive
Potency [3]: inactive
Potency [4]: inactive
Potency [5]: inactive
Potency [6]: inactive

C/C=C/C=C/C=O
Potency [1]: inactive
Potency [2]: inactive
Potency [3]: inactive
Potency [4]: inactive
Potency [5]: inactive
Potency [6]: inactive

CC(C)Nc1cccnc1N1CCN(C(=O)c2cc3cc(NS(C)(=O)=O)ccc3[nH]2)CC1
Potency [1]: inactive
Potency [2]: inactive
Potency [3]: inactive
Potency [4]: inactive
Potency [5]: inactive
Potency [6]: inactive
max activation [7]: 0.79%
Potency [8]: inactive
Potency [9]: inactive
Potency [10]: 5.49 µM (active)

CCCCCCCCCI
Potency [1]: inactive
Potency [2]: inactive
Potency [3]: inactive
Potency [4]: inactive
Potency [5]: inactive

O=C(/C=C/c1ccc(O)c(O)c1)O[C@@H]1C[C@@](OC(=O)/C=C/c2ccc(O)c(O)c2)(C(=O)O)C[C@@H](O)[C@@H]1O
Potency [1]: inactive
Potency [2]: inactive
Potency [3]: inactive
Potency [4]: inactive
Potency [5]: inactive
Potency [6]: inactive
max activation [7]: -5.53%
Potency [8]: inactive
Potency [9]: inactive

COc1cc(C(=O)NCCCCCC(=O)O)cc(OC)c1OC
Potency [1]: inactive
Potency [2]: inactive
Potency [3]: inactive
Potency [4]: inactive
Potency [5]: inactive
Potency [6]: inactive
max activation [7]: -0.807%
Potency [8]: inactive
Potency [9]: inactive

CCCCCC[C@@H](O)C/C=C\CCCCCCCC(=O)OCC(O)CO (stereo partly specified)
Potency [1]: inactive
Potency [2]: inactive
Potency [3]: inactive
Potency [4]: inactive
Potency [5]: inactive
Potency [6]: 34.4 µM (active)

Cc1cc(=O)c2c(O)c3c(O)cc(=O)c4c3c3c(cc(O)c1c23)C(C)(C)C=4O
Potency [1]: 0.73 µM (active)
caspase activation [2]: -2.97% [at 19 µM]
Potency [3]: 2.59 µM (active)
caspase-3/7 activation [4]: -1.78% [at 19 µM]

C[C@@H](O)[C@H]1C(=O)N2C(C(=O)O)=C([C@H]3CCCO3)S[C@H]12
Potency [1]: inactive
Potency [2]: inactive
Potency [3]: inactive
Potency [4]: inactive
Potency [5]: inactive
Potency [6]: inactive
max activation [7]: -4.46%
Potency [8]: inactive
Potency [9]: inactive

O=C(O)CCCCCCCCCCCBr
Potency [1]: inactive
Potency [2]: inactive
Potency [3]: inactive
Potency [4]: inactive
Potency [5]: inactive

c1cc(N(CC2CO2)CC2CO2)ccc1Cc1ccc(N(CC2CO2)CC2CO2)cc1 (stereo unspecified)
Potency [1]: 54.5 µM (active)
Potency [2]: inactive
Potency [3]: 54.5 µM (active)
Potency [4]: inactive
Potency [5]: 61.1 µM (active)
Potency [6]: 27.3 µM (active)

CC(C)=CCC/C(C)=C/CC/C(C)=C/C(=O)OCC(=O)[C@@]1(O)CC[C@H]2[C@@H]3CCC4=CC(=O)C=C[C@]4(C)[C@H]3[C@@H](O)C[C@@]21C
Potency [1]: inactive
Potency [2]: inactive
Potency [3]: 18.8 µM (active)
Potency [4]: inactive

CCC(C)COC(C)=O (stereo unspecified)
Potency [1]: inactive
Potency [2]: inactive
Potency [3]: inactive
Potency [4]: inactive
Potency [5]: inactive
Potency [6]: inactive
Potency [10]: inactive

CCCCCCCC/C=C\CCCCCCCCO
Potency [1]: inactive
Potency [2]: inactive
Potency [3]: inactive
Potency [4]: inactive
Potency [5]: inactive
Potency [6]: 30.6 µM (active)
Potency [10]: inactive

COC(=O)CCS
Potency [1]: inactive
Potency [2]: inactive
Potency [3]: inactive
Potency [4]: inactive
Potency [5]: inactive
Potency [6]: inactive
Potency [10]: inactive

CCOC(=O)/C=C/C(=O)OCC
Potency [1]: inactive
Potency [2]: inactive
Potency [3]: inactive
Potency [4]: inactive
Potency [5]: inactive
Potency [6]: inactive
Potency [10]: inactive

Cc1ccco1
Potency [1]: inactive
Potency [2]: inactive
Potency [3]: inactive
Potency [4]: inactive
Potency [5]: inactive
Potency [6]: inactive
Potency [10]: 34.8 µM (active)

CC(=O)Oc1ccc([N+](=O)[O-])cc1CCl
Potency [1]: 48.6 µM (active)
Potency [2]: inactive
Potency [3]: 30.6 µM (active)
Potency [4]: inactive
Potency [5]: 27.3 µM (active)
Potency [6]: inactive
Potency [10]: inactive

CC(=O)[C@H]1[C@H](C#N)C[C@H]2[C@@H]3CC=C4C[C@@H](O)CC[C@]4(C)[C@H]3CC[C@@]21C
Potency [1]: inactive
Potency [2]: inactive
Potency [3]: inactive
Potency [4]: inactive
Potency [5]: inactive
Potency [6]: 33.1 µM (active)
Potency [10]: inactive

CCOc1ccc(Cc2nccc3cc(OCC)c(OCC)cc23)cc1OCC
Potency [1]: 26.6 µM (active)
Potency [2]: inactive
Potency [3]: 11.9 µM (active)
Potency [4]: inactive
Potency [5]: 29.8 µM (active)
max activation [7]: -4.93%

NCCNCCO
Potency [1]: inactive
Potency [2]: inactive
Potency [3]: inactive
Potency [4]: inactive
Potency [5]: inactive
Potency [6]: inactive
Potency [10]: 28.6 µM (active)

Cc1ccccc1N=C(N)Nc1ccccc1C
Potency [1]: inactive
Potency [2]: inactive
Potency [3]: inactive
Potency [4]: inactive
Potency [5]: inactive
Potency [6]: inactive
Potency [10]: 0.0156 µM (active)

CCC1(CO)COCOC1
Potency [1]: inactive
Potency [2]: inactive
Potency [3]: inactive
Potency [4]: inactive
Potency [5]: inactive
Potency [6]: inactive
Potency [10]: inactive

CN(C)CCC=C1c2ccccc2C=Cc2ccccc21
Potency [1]: 13.3 µM (active)
Potency [2]: inactive
Potency [3]: inactive
Potency [4]: inactive
Potency [5]: inactive
Potency [6]: inactive
max activation [7]: 0.747%
Potency [8]: 31.6 µM (active)
Potency [10]: 6.17 µM (active)

O=Cc1c2ccccc2c(Cl)c2ccccc12
Potency [1]: inactive
Potency [2]: inactive
Potency [3]: 23.7 µM (active)
Potency [4]: inactive
Potency [5]: inactive
Potency [6]: inactive
Potency [10]: inactive
